From PubChem
This is a sample that favours compounds with a hit; in the whole collection about 21% have one here.
CHX counter: Cycloheximide Counterscreen for Small Molecule Inhibitors of Shiga Toxin; max response, %; AID 2314, 2010; 300,000 compounds, 12% hits; cell reporter, cycloheximide protein synthesis inhibition counterscreen; in the data active means max response mostly above about 13%, no sharp cut-off; inactive means mostly below about 14%; further: read at 38.3 µM for the half of the compounds with a filed dose; 0% is about no effect
Pf growth 48h: Primary qHTS for delayed death inhibitors of the malarial parasite plastid, 48 hour incubation; 310,000 compounds, 5.9% hits; Potency, µM (highest dose often 28.7 µM), for inactives: at the top dose activity change, negative = inhibition, hits mostly inhibitors; P. falciparum luciferase growth in erythrocytes, 48 h; further: potency means the concentration at half of the fitted maximal effect; on the % scale 0 is the no-effect control and ±100 the full control effect
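Parasite viability was followed by luminescence of a genomically integrated firefly luciferase. Cultures held 0.1% parasitemia at 2% hematocrit (final), incubated under 5% CO2 at 37 C.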
FBPA Giardia inh: qHTS Assay for Inhibitors of Fructose-1,6-bisphosphate Aldolase from Giardia Lamblia. 290,000 compounds, 0.71% hits. Potency, µM (highest dose often 59.6 µM), without a hit: at the top dose activity, negative = inhibition, hits mostly inhibitors. A8B2U2. AID 2451, 2010. purified Giardia FBPA; further: potency means the concentration at half of the fitted maximal effect; on the % scale 0 is the no-effect control and ±100 the full control effect; nearly all actives have a fitted effect of over 55% in size
Target sequence (A8B2U2 whole entry, looked up): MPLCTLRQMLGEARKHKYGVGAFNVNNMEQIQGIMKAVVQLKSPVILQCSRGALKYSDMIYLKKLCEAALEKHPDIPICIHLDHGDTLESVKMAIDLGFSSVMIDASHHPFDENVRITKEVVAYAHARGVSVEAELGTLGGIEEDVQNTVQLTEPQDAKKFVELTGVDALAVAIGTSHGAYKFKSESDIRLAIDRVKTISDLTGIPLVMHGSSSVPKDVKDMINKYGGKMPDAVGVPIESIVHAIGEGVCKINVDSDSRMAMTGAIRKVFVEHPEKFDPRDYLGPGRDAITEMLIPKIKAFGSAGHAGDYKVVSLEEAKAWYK
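40 nM FBPA preincubated 10 min at RT with compound (up to 57.5 uM final), then substrate plus GAPDH/TPI/NAD/arsenate coupling and diaphorase/resazurin added. Fluorescence read after 20 min at RT, 525/598 nm.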
Pf growth 96h: Primary qHTS for delayed death inhibitors of the malarial parasite plastid, 96 hour incubation; Potency, µM (titrated, usually from 28.7 µM), for the others: at the highest dose activity change, negative = inhibition, actives largely listed as inhibitors; P. falciparum luciferase reporter growth, 96 h; 320,000 compounds, 6.9% hits; AID 504834, 2011; further: potency means the concentration at half of the fitted maximal effect; on the % scale 0 is the no-effect control and ±100 the full control effect
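Plates of compound plus infected erythrocytes (2% hematocrit, 0.05% parasitemia final) incubate 96 hours, 37 C, 5% CO2. Detection reagent added; reduced luminescence from the parasites' luciferase reporter flags inhibition.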
NS1 inh: qHTS Assay for Inhibitors of Influenza NS1 Protein Function | AID 2326, 2010 | Potency, µM (top dose mostly 46.1 µM), for the others: at the top dose activity, positive = more growth | 270,000 compounds, 0.4% hits; calls by dose curve; further: potency means the concentration at half of the fitted maximal effect; actives are rising curves; nearly all actives have a fitted effect of over 50% in size
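Recovery from NS1-induced slow growth read by OD600 in budding yeast switched to galactose assay medium (pH 6.0, -URA) at 1:100 dilution. Compound 23 nl per well; the matching strain lacking NS1 serves as control.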
Shiga inhibitor: A qHTS for Small Molecule Inhibitors of Shiga Toxin. AID 2315, 2010. inhibition, % at 38.7 µM. Vero cells, Shiga toxin protein synthesis inhibition reporter. 290,000 compounds, 9.2% hits; in the data active means inhibition mostly above about 28%, no sharp cut-off; inactive means mostly below about 43%; further: 0% is about no effect
Active calls of the source: *; ! = not active in a repeat. Unless noted, the call rests on the fitted dose curve; in most records, active means well fitted curve in the direction sought with a large enough effect; inconclusive means small, poorly fitted or top-dose-only effect, or another doubt; inactive means no such curve, though single readings can be large; an effect the other way counts as inactive or inconclusive.

`O=C(Cc1cnn(-c2ccccc2)c1)c1ccc(O)c(O)c1O` gave CHX counter 17.1*, FBPA Giardia inh 3.54µM*, Pf growth 96h 8.9%, NS1 inh -88.7% and Shiga inhibitor 34.8.
Screening FC(F)Sc1ccc(NC(=S)NC2CCCC2)cc1 returned CHX counter 37.8*, Pf growth 48h 86.2%, FBPA Giardia inh -3.5%, Pf growth 96h 24.9% and Shiga inhibitor 63.9*.
For O=C(O)C1CCCN(S(=O)(=O)Cc2ccccc2)C1 (centres undefined) the results were CHX counter -1.3, Pf growth 48h 38.0%, FBPA Giardia inh 0.1%, Pf growth 96h 2.33µM*, NS1 inh 2.7% and Shiga inhibitor 4.7.
For CC(=O)N=c1c(C#N)cc2c(=O)n3cccc(C)c3nc2n1Cc1ccco1 the results were CHX counter -2.3, Pf growth 48h 0.0%, FBPA Giardia inh -1.0%, Pf growth 96h inconclusive, NS1 inh 3.6% and Shiga inhibitor -4.5.
For CCSc1n[nH]c(=O)[nH]c1=O the results were CHX counter -3.2, Pf growth 48h -20.3%, FBPA Giardia inh -9.7%, Pf growth 96h -6.1%, NS1 inh inconclusive and Shiga inhibitor -3.2.
Screening Cc1ccc(N2CN=C(c3ccccc3)NC2=S)cc1 returned CHX counter 63.4*, FBPA Giardia inh -4.7%, Pf growth 96h -2.0%, NS1 inh -4.0% and Shiga inhibitor 98.4*.
Screening O=C(NNc1cccc(Cl)n1)Nc1cccc(Cl)c1 returned CHX counter -6.7, FBPA Giardia inh -7.5%, Pf growth 96h 13.1µM*, NS1 inh 3.7% and Shiga inhibitor -14.9.
`COc1cc(C2c3cc4c(cc3C(O[C@@H]3OC5COC(c6cccs6)OC5C(O)C3O)C3COC(=O)C23)OCO4)cc(OC)c1O` (some centres undefined) gave Pf growth 48h 0.536µM*, FBPA Giardia inh -19.9% and Pf growth 96h 0.477µM*.
Screening COCCn1c(C)cc(C(=O)COC(=O)C2CC(=O)N(CCc3ccc(OC)c(OC)c3)C2)c1C (centres undefined) returned Pf growth 48h -15.8% and Pf growth 96h 10.9%.
Screening COC(=O)CCCC1=CC2=CC(=O)C(C)(OC(=O)c3cccs3)C(=O)C2=CN1CCc1ccccn1 (centres undefined) returned CHX counter -2.2, Pf growth 48h inconclusive, FBPA Giardia inh inconclusive, Pf growth 96h inconclusive, NS1 inh 1.1% and Shiga inhibitor 28.5.
Screening CCc1nnc(NC(=O)c2ccc(-c3ccc(Cl)cc3)o2)s1 returned CHX counter 2.0, Pf growth 48h 36.0%, FBPA Giardia inh 1.9%, NS1 inh -3.3% and Shiga inhibitor 42.8.
For Cc1ccc2[nH]c3c(NCCCN4CCCC4=O)ncnc3c2c1 the results were CHX counter 30.7*, Pf growth 48h inconclusive, FBPA Giardia inh -7.3%, Pf growth 96h inconclusive, NS1 inh -6.2% and Shiga inhibitor 71.5*.
CNC(=O)c1sccc1-n1cccc1 was read as CHX counter 1.6, FBPA Giardia inh 2.7%, Pf growth 96h 35.8%, NS1 inh -6.4% and Shiga inhibitor -22.8.
`COc1cccc(NC(=O)Nc2cc(NC(=O)Nc3cccc(OC)c3)c(C)nc2C)c1` gave CHX counter 5.9, Pf growth 48h 21.7%, FBPA Giardia inh 1.7%, Pf growth 96h inconclusive, NS1 inh 18.7% and Shiga inhibitor -4.8.
For COc1cccc(-c2nc(N3CC(C)CC(C)C3)c3ccccc3n2)c1O (centres undefined) the results were CHX counter -4.4, Pf growth 48h inconclusive, FBPA Giardia inh -5.9%, Pf growth 96h 13.1µM*, NS1 inh 8.4% and Shiga inhibitor 13.3.
For NS(=O)(=O)c1ccc(N/C=C\C(=O)c2ccc(F)cc2)cc1 the results were CHX counter 29.3*, Pf growth 48h 213.6%, FBPA Giardia inh 0.5%, Pf growth 96h inconclusive, NS1 inh -1.2% and Shiga inhibitor 64.5*.
For CCOc1ccc2[nH]c3c(NCCc4ccc(OC)c(OC)c4)ncnc3c2c1 the results were CHX counter 1.2, Pf growth 48h 4.65µM*, FBPA Giardia inh -12.3%, Pf growth 96h 3.7µM*, NS1 inh -3.0% and Shiga inhibitor 7.3.
For COc1ccc(N2CCN(C(=O)CSc3nnc(-c4ccc5[nH]c(C)c(C)c5c4)o3)CC2)cc1 the results were CHX counter -1.6, Pf growth 48h inconclusive, FBPA Giardia inh -10.8%, Pf growth 96h 3.29µM*, NS1 inh -19.2% and Shiga inhibitor -8.0.
CCOC(=O)C1CCN(C(=O)COC(=O)Cc2ccc(Cl)cc2)CC1 was read as CHX counter -0.7, FBPA Giardia inh 5.2%, Pf growth 96h 0.0%, NS1 inh -4.3% and Shiga inhibitor -1.8.
`COc1cc(/C=N/NC(=O)c2ccoc2C)cc(OC)c1O` gave CHX counter 47.2*, Pf growth 48h 0.2%, FBPA Giardia inh -5.7%, Pf growth 96h 2.62µM*, NS1 inh 7.5% and Shiga inhibitor 83.4*.
For Cc1ccc(NC2CCCN(C(=O)CCC3=NNC(=O)CC3)C2)cc1C (centres undefined) the results were CHX counter 1.0, Pf growth 48h 7.8%, Pf growth 96h 8.28µM*, NS1 inh 15.6% and Shiga inhibitor -11.3.
`C=CCC(C)(O)c1ccsc1` (centres undefined) gave FBPA Giardia inh 2.3%.
`Cc1ccc(-c2nn3c(C)nnc3s2)cc1N` gave CHX counter 15.9*, Pf growth 48h 50.4%, FBPA Giardia inh -9.8%, NS1 inh -1.2% and Shiga inhibitor 48.2.
Screening COc1ccc(C)cc1S(=O)(=O)N1CCC2(CC1)OCCN2S(=O)(=O)c1ccccc1 returned Pf growth 48h -9.6% and Pf growth 96h 8.3%.
OC(c1cccc(Cl)c1)c1nccc2ccccc12 (centres undefined) was read as CHX counter 0.8, Pf growth 48h 73.6%, FBPA Giardia inh -33.5%, Pf growth 96h inconclusive and NS1 inh -20.6%.
Screening Fc1ccc(F)c(C2=NNC(=NCC3CCCO3)SC2)c1 (centres undefined) returned CHX counter 33.0*, Pf growth 48h inconclusive, FBPA Giardia inh -0.8%, Pf growth 96h -21.2%, NS1 inh 2.8% and Shiga inhibitor 131.2*.
`O=C(Nc1ccc2ccccc2c1)c1ccc(Cl)cc1Cl` gave CHX counter 26.0*, Pf growth 48h -18.4%, FBPA Giardia inh 0.0%, Pf growth 96h inactive, NS1 inh 4.7% and Shiga inhibitor 31.7*.
For CC(=O)N1CCN(C(=O)COC(=O)c2oc3ccccc3c2C)CC1 the results were Pf growth 48h 20.3% and Pf growth 96h -19.3%.
`CCNC(=O)NC(=O)CSc1ccc(S(=O)(=O)N(C)C2CCCCC2)cn1` gave Pf growth 48h 11.7µM* and Pf growth 96h 9.28µM*.
